# According to PubChem BioAssay AID588855 (National Center for Advancing Translational Sciences (NCATS), 2011):
# Hit rate of the full screen: of about 410,000 compounds, about 5,000 (1.2%) were called active. Not shown: some 13% with an inconclusive outcome. The call rests on the fitted dose curve; in most records, active means well fitted inhibition curve with a large enough effect; inconclusive means small, poorly fitted or top-dose-only effect; inactive means no such curve, though single readings can be large or run the other way. The sample as a whole holds a higher share of actives than the screen did.
# Experiment: qHTS for Inhibitors of TGF-b; further: nearly all actives have a fitted effect of over 65% in size
# Details: HepG2 CAGA-GFP TGF-b/SMAD3 reporter, GFP fluorescence, 18 h, TGF-beta stimulated, 500 pg/mL final; series mostly up to 46.1 µM; activity, negative = inhibition: at the top concentration
# Method in brief: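 Using HEPG2 CAGA-GFP reporter cells at 1000 cells/well, we pinned test compounds, stimulated with recombinant TGF-beta (500 pg/mL final) and measured total well GFP after 18 h.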
# On the % scale 0 is the no-effect control and ±100 the full control effect; potency means the concentration at half of the fitted maximal effect.
SMILES,"activity, negative = inhibition",Potency
COc1ccc(OCC(=O)Nc2cccc(C(=O)OCc3cc(=O)n4nc(C)sc4n3)c2)cc1,0.41% (inactive),
CCOc1ccc(CCNC(=O)Cn2nc(CC)n3c(cc4sc(CC)cc43)c2=O)cc1OCC,-29.1% (inactive),
CC(C)(C)c1ccc(C(CC(=O)O)NS(=O)(=O)Cc2ccccc2)cc1 (stereo not given),-8.38% (inactive),
COc1ccc(-c2cn3nc(N4CCC(C(=O)Nc5cccc(C)c5C)CC4)sc3n2)cc1,0% (inactive),
Cc1ccc(-c2nc(CSCC(=O)NC3CCN(Cc4ccccc4)CC3)c(C)o2)cc1,,11.2 µM (active)
CN(NS(=O)(=O)c1cccs1)c1ncc(C(F)(F)F)cc1Cl,-13% (inactive),
O=C(Nc1ccccn1)C1CCN(S(=O)(=O)c2ccccc2)CC1,11.5% (inactive),
Cc1ccc(C(C)C)c(OCCSc2nc3ccccc3n2CC(=O)O)c1,-8.84% (inactive),
Cc1ccc(CNC(=O)C2(C(F)(F)F)C/C(=C\CCO)CCCO2)o1 (stereo not given),-17.7% (inactive),
COc1ccc(S(=O)(=O)NCCCCOc2ccc(Cl)cc2)cc1,,12.6 µM (active)
CC(NC(=O)CCC(=O)N1CCN(S(=O)(=O)c2ccc(Cl)cc2)CC1)c1ccccc1 (stereo not given),-13.8% (inactive),
COc1ccc(NC(=O)CN2C(=O)NC(C)(c3ccccc3)C2=O)cn1 (stereo not given),4.02% (inactive),
Cc1cc(C)cc(-n2c(SCC(=O)NCC3CCCO3)nc3c([nH]c4ccccc43)c2=O)c1 (stereo not given),2.07% (inactive),
Cc1cccc(NC(=O)c2ccc3nc(C(C)C)oc3c2)c1C,7.16% (inactive),
O=C(O)C1CC=CC2CCN(C3CCCCC3)C(=O)C21 (stereo not given),-5.85% (inactive),
CCOC(=O)c1cc2c(=O)n3ccccc3nc2n(CCCOC)c1=NC(=O)C(C)(C)Oc1ccc(Cl)cc1,5.9% (inactive),
Cc1ccc(S(=O)(=O)N2[C@@H](c3cccc(Cl)c3)C(C(=O)O)=CC[C@H]2c2ccc(Cl)c(Cl)c2)cc1,,15.8 µM (active)
CC(=O)Nc1c(C)nn(-c2ccccc2)c1N1CCC(C(=O)Nc2cc(Cl)ccc2C)CC1,-5.23% (inactive),
CC1(C)CC(=O)C=C(NCCCNC2CCCCC2)C1,-17.7% (inactive),
Cc1c(C(=O)N(C)C)sc2c1c(=O)n(-c1ccc(F)cc1)c(=O)n2CC(=O)N(C)c1ccccc1,9.55% (inactive),
Cc1oc(-c2ccccc2)nc1Cn1c(SCc2cccc(C(F)(F)F)c2)nc2cccnc21,,15.8 µM (active)
Cc1ccccc1Cn1nc(C)c(NC(=O)c2cc(-c3ccc(F)cc3)on2)c1C,-9.57% (inactive),
CN1CCN(CCCCOc2cccc3ccccc23)CC1,-3.76% (inactive),
Cc1cccc(OCCCC(=O)Nc2sc3c(c2C(N)=O)CCC(C)C3)c1 (stereo not given),0.0551% (inactive),
O=C(CSc1nc2nccnc2c(=O)n1CCc1c[nH]c2ccccc12)Nc1ccccc1F,-19.6% (inactive),
COc1ccc(-c2nnc(SCC(=O)Nc3ccc(C(C)C)cc3)nc2-c2ccc(OC)c(OC)c2)cc1OC,0.381% (inactive),
Cc1ccccc1CS(=O)(=O)CC1Nc2ccc(C(=O)NCc3ccc(Cl)cc3)cc2NC1=O (stereo not given),-1.42% (inactive),

SMILES,"activity, negative = inhibition",Potency
CCOc1ccccc1NC(=O)Cn1c(=O)n(Cc2ccco2)c(=O)c2sc3ccccc3c21,-0.989% (inactive),
O=C(Nc1ccc(Cl)cc1)Nc1nnc(/C=C/c2ccccc2)s1,,7.08 µM (active)
Cc1nn(-c2ccc(N3CCCCC3)nn2)c(C)c1CCC(=O)NCc1ccc(F)cc1,-26.8% (inactive),
O=C(Nc1cccc2cccnc12)c1cccc2c(Br)cccc12,-11.1% (inactive),
CCNS(=O)(=O)c1ccc(NC(=O)c2cncc(Br)c2)cc1,-4.93% (inactive),
Cc1ccc(S(=O)(=O)n2nc(C)c(S(=O)(=O)N3CCCCCC3)c2C)cc1,11% (inactive),
CCC(C)N1C(=O)S/C(=C/c2ccc(Sc3nc4ccccc4[nH]3)o2)C1=O (stereo not given),,11.2 µM (active)
Cc1ccc2sc(N(CCN(C)C)C(=O)/C=C/c3cccs3)nc2c1C,-2.22% (inactive),
CC(=O)c1cccc(NC(=S)N2CCCC2)c1,1.35% (inactive),
O=C(Nc1nnc(S(=O)(=O)N2CCCCCC2)s1)c1cccc(Br)c1,,10 µM (active)
COc1ccc(NC(=O)CSc2nc3ncccc3[nH]2)c(OC)c1,11.2% (inactive),
O=C(O)C1CCN(c2ccc([N+](=O)[O-])cc2[N+](=O)[O-])CC1,34.7% (inactive),
CCOc1ccc(N(CC)S(=O)(=O)N2CCCC(C(=O)Nc3ccc(C(C)=O)cc3)C2)cc1 (stereo not given),-13.9% (inactive),
COc1ccc(C(=O)Nc2onc3c2CCCC3)cc1,6.55% (inactive),
CC(=O)c1cccc(NC(=O)c2nc(-c3ccccc3)n(-c3cccc(C)c3)n2)c1,-25.9% (inactive),
COc1ccc(CNC(=O)C[C@H]2C[C@H](C(=O)N3CCOCC3)[C@@]3(CCC4CCCC4)c4[nH]c5ccc(Cl)cc5c4CCN3C2=O)cc1OC,,1.78 µM (active)
COc1ccc(/C=C/c2ccnc3ccccc23)cc1OC,-22.7% (inactive),
Cc1ccc(C)c(N2CCN(C(c3ccccc3)c3nnc(-c4ccccc4)o3)CC2)c1 (stereo not given),-6.53% (inactive),
O=C(CC(NCc1cccnc1)C(=O)O)Nc1ccc(O)cc1 (stereo not given),3.04% (inactive),
CCOC(=O)CCC(NC(=O)c1ccc(CNc2nc3cc(C(F)(F)F)ccc3nc2C(=O)OCC)cc1)C(=O)OCC (stereo not given),0% (inactive),
CC(C)c1ccc2c(c1)c(SC(C)(C)C)c(CC(C)(C)C(=O)O)n2Cc1ccc(Cl)cc1,,10 µM (active)
Cc1nn(-c2ccccc2)c(C)c1/C=N/NC(=O)CSc1nc2ccccc2c(=O)n1-c1ccccc1,,3.98 µM (active)
COc1cccc(N=C2SC(C(=O)Nc3cccc(Cl)c3)CC(=O)N2C)c1 (stereo not given),,10 µM (active)
Cc1cccc(N2C(=O)N3[C@H](c4ccc(F)cc4)[C@@H]4C(=O)N(C5CCCCC5)C(=O)[C@@H]4[C@]3(Cc3ccccc3)C2=O)c1,17.6% (inactive),
COc1cccc(Nc2nc(N)c([N+](=O)[O-])c(NCc3ccco3)n2)c1,-14.2% (inactive),
CO[C@H]1O[C@@H]2O[C@@]3(C)CC[C@@H]4[C@@H](C)CC[C@@H]([C@H]1C)[C@@]24OO3,13% (inactive),
CCOc1ccc(C2C(C(=O)Nc3ccc(Cl)cc3)=C(C)Nc3nc(C(F)(F)F)nn32)cc1 (stereo not given),-20.7% (inactive),

SMILES,"activity, negative = inhibition",Potency
O=Cc1cn(CCOc2ccc(F)cc2)c2ccccc12,,3.98 µM (active)
CCCOc1ccc(C(=O)C(CCC(CNCC)C(=O)c2ccc(OCCC)cc2)CNCC)cc1 (stereo not given),,3.16 µM (active)
Cc1ccc(Cn2cc(CCC(=O)NCc3ccc(OC(C)C)cc3)c3ccccc32)cc1,-19.7% (inactive),
CCn1c2ccccc2c2cc(CC(N)=O)ccc21,10.2% (inactive),
CCOc1ccccc1NC(=O)Cn1c2ncccc2c(=O)n1-c1ccc(C)c(C)c1,-0.756% (inactive),
C/C(=N/Nc1ccc(Cl)cc1)c1cnnc(-c2ccccc2)n1,0.78% (inactive),
OCC(O)C(O)C(O)C(O)C=Nc1ccc(/C=C/c2ccnc3ccccc23)cc1 (stereo not given),-10.4% (inactive),
CSc1ncc(C(=O)NCc2ccccc2Cl)c(C(F)(F)F)n1,-10.3% (inactive),
COc1ccc(CNC(=O)c2cc3c(s2)-c2ccccc2OC3)cc1,3.78% (inactive),
O=C(CC1C(=O)N(c2ccccc2)C(=O)N1CCc1cccs1)Nc1ccc(F)cc1 (stereo not given),-1.13% (inactive),
COc1ccc(CN2C(=O)C(CC(=O)NCc3cccc4ccccc34)CC(C(=O)N3CCOCC3)=C2C)cc1 (stereo not given),20.9% (inactive),
Clc1ccc2c(c1)C1=C(C(c3ccncc3)O2)C(c2ccc(Br)cc2)n2ncnc2N1 (stereo not given),,3.98 µM (active)
O=S(=O)(Nc1cccc2cccnc12)c1cccc2cccnc12,,1.78 µM (active)
CCOc1ccc(NC(=O)C2CCN(S(=O)(=O)c3cc(-c4noc(C)n4)ccc3C)CC2)cc1,-5.16% (inactive),
CCCCN(C)S(=O)(=O)c1ccc(C(=O)Nc2sc3c(c2C(N)=O)CC(C)(C)NC3(C)C)cc1,-1.07% (inactive),
O=C(NC1CC(=O)N(c2ccc(F)cc2)C1)c1cccs1 (stereo not given),-3.09% (inactive),
CCCc1nn2c(=O)cc(COC(=O)c3ccc(NC(=O)COc4ccc(F)cc4)cc3)nc2s1,-0.265% (inactive),
CC1=Nc2cc(C(=O)NCc3ccc(C)cc3)ccc2Sc2ccc(Cl)cc21,-12.7% (inactive),
CC1(C)Cc2ccccc2-c2c[nH]c(=O)n21,-12.4% (inactive),
Fc1ccc(-c2nc(Nc3cccc(Cl)c3)nc3c2COc2ccccc2-3)cc1,-2.73% (inactive),
Cc1cc(-c2n[nH]c(=S)n2/N=C/C(Br)=C/c2ccccc2)n[nH]1,,7.08 µM (active)
CCOC(=O)c1c(C)[nH]c2c1-c1ccccc1C(=O)C2=O,,1.26 µM (active)
CCOC(=O)C1=CC[C@@H](c2ccccc2)N(S(=O)(=O)c2ccc(C)cc2)[C@H]1c1cccc(OC)c1,-9.22% (inactive),
CCC(=O)N1CCc2cc(S(=O)(=O)NC(Cc3ccccc3)C(=O)NCc3ccc(C)cc3)ccc21 (stereo not given),-28.1% (inactive),
O=C(CC(c1cccs1)N1Cc2ccccc2C1=O)Nc1ccc(F)c(F)c1 (stereo not given),-4.52% (inactive),
Cc1ccc(C(=O)Nc2ccc(OCc3cc(=O)n4c5c(sc4n3)CCCC5)cc2)cc1,3.16% (inactive),
Cc1ccc(CNC(=O)C2CCCN(S(C)(=O)=O)C2)cc1 (stereo not given),3.69% (inactive),

SMILES,"activity, negative = inhibition",Potency
Cc1c(Cl)cccc1NC(=O)C1CCCN(c2ncnc3onc(C)c23)C1 (stereo not given),-13.3% (inactive),
O=C(CCC(=O)c1ccccc1)NCc1cccc(C(F)(F)F)c1,-3.04% (inactive),
COc1ccc(-c2nc(Cn3c(=O)cc(C)c4c(C)nn(-c5ccccc5)c43)c(C)o2)cc1OC,36.5% (inactive),
CC(NC(=O)c1cc(Sc2ccc(F)cc2F)nc2ccccc12)c1ccccc1 (stereo not given),-13.2% (inactive),
CCCn1c(=N)c(C(=O)NCc2ccccc2)cc2c(=O)n3cccc(C)c3nc21,86.4% (inactive),
COc1ccc(C)cc1S(=O)(=O)N1CCN(S(=O)(=O)c2cc(C(=O)O)ccc2C)CC1,,6.31 µM (active)
CCCn1c2ccccc2c2cnn(CC(=O)NCCCOC(C)C)c(=O)c21,-16.6% (inactive),
COc1ccccc1CNC(=O)C(=O)NCC(c1cccs1)S(=O)(=O)c1cccs1 (stereo not given),2.99% (inactive),
O=C(/C=C/Nc1ccccc1)c1cnc(-c2ccccc2)s1,1.26% (inactive),
CCOc1ccc(Cl)cc1-c1cc(C(=O)NCc2cccs2)[nH]n1,2.8% (inactive),
O=C(CSc1nc(Nc2ccc(F)c(F)c2)c2ccccc2n1)c1ccc(Cl)cc1,0% (inactive),
COc1ccc(C(=O)NCCNc2ccc([N+](=O)[O-])cn2)cc1,1.81% (inactive),
O=C(NC1(C(F)(F)F)N=C(c2ccccc2)N(C2CCCCC2)C1=O)c1ccccc1F (stereo not given),0.835% (inactive),
CN(Cc1ccccc1)C(=O)CSc1nc2ccccc2[nH]1,-5.19% (inactive),
CCC(=O)N1c2ccccc2CC1C(=O)N1CCN(c2ccccc2)CC1 (stereo not given),0.154% (inactive),
CCOC(=O)c1c(C)oc2ccc(N(C(=O)c3ccncc3)S(=O)(=O)c3ccc(CC)cc3)cc12,,12.6 µM (active)
CC(=O)c1ccc(Nc2nc(C(N)c3ccccc3)cs2)cc1 (stereo not given),-0.831% (inactive),
O=C(Nc1ccc(C2CC2(Cl)Cl)cc1)c1cccc([N+](=O)[O-])c1 (stereo not given),,15.8 µM (active)
C=C1C(=O)[C@]23C[C@H]1CCC2[C@@]1(C)C(C[C@@H]3O)[C@](C)(C(=O)O)CC[C@@H]1O (stereo not given in full),,10 µM (active)
CC(=O)c1ccc(-c2cnc3c(NC=O)cc(-c4cccc(NS(C)(=O)=O)c4)cn23)cc1,,7.08 µM (active)
COc1cc(NC(=O)c2[nH]cnc2C(N)=O)cc(C(=O)Nc2cccc(C(F)(F)F)c2)c1,,4.47 µM (active)
CCc1ccc(NC(=O)c2cc(S(=O)(=O)N3CCCC(C)C3)cn2C)cc1 (stereo not given),-6.75% (inactive),
CCOc1ccc(N(Cc2ccccc2)C(=O)c2nc(S(C)(=O)=O)ncc2Cl)cc1,,3.98 µM (active)
CC(C)OCCCn1c(SCC(=O)c2ccccc2)nc2c(sc3ccccc32)c1=O,-15.3% (inactive),
